Reference: PubChem BioAssay (Tox21)
Values joined by “and” are separate entries in the source; they are usually repeats but may differ in a detail not shown here. Equal entries are not always repeated. Inconclusive results are not listed. Some structures have more than one record in an assay (separate samples or runs), and their calls can disagree. Active and inactive are the calls of the source. Unless noted, calls follow the shape of the dose curve; as a rule, active = well fitted curve in the direction sought with a large enough effect in the repeat runs; inconclusive = weak or mixed curves; inactive = no such curve, though single readings can be large; an effect the other way counts as inactive or inconclusive.

Tests used:
[1] = qHTS assay to identify small molecule antagonists of the vitamin D receptor (VDR) signaling pathway - cell viability counter screen (AID 743225); also: nearly all actives have a fitted effect of over 50% in size; also: potency is read from the fitted curve at half-maximal effect
How it was run: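 In this counter screen, VDR-bla HEK 293T cells receive test compound plus 3 nM final calcitriol for 16 h at 37C. Room-temperature steps of 2 h with the beta-lactamase substrate, then 30 min with CellTiter-Glo, precede the luminescence read.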

[2] = qHTS assay to identify small molecule agonists of the NFkB signaling pathway - cell viability counter screen (AID 1159515; calls by dose curve; also: nearly all actives have a fitted effect of over 55% in size; also: potency is read from the fitted curve at half-maximal effect)
How it was run: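 NFkB-bla ME-180 cells, 2,000/well, plated overnight at 37 C; compound added for 5 hr at 37 C. Viability read in the same wells as the bla reporter, by CellTiter-Glo luminescence after 30 min at room temperature.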

[3] = qHTS assay to identify small molecule agonists of the endoplasmic reticulum stress response signaling pathway - cell viability counter screen (AID 1159517; calls by dose curve; also: nearly all actives have a fitted effect of over 50% in size; also: potency is read from the fitted curve at half-maximal effect)
How it was run: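 CellTiter-Glo was added to wells already read for beta-lactamase FRET, and luminescence was recorded 30 min later. Cells: ESRE-bla HeLa, 1,500 per well, compound exposure 5 hr at 37 C.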

[4] = qHTS assay to identify small molecule antagonists of the retinoid-related orphan receptor gamma (ROR-gamma) signaling pathway - cell viability counter screen (AID 1159520); also: nearly all actives have a fitted effect of over 50% in size; also: potency is read from the fitted curve at half-maximal effect
How it was run: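 Tet-on ROR gamma CHO cells (1,000/well) were plated 4 hr, given compounds in DMSO for 2 hr at 37 C, then induced with 1 uM final doxycycline for 16 hr. Viability was read as ATP by CellTiter-Glo luminescence after 30 min.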

[5] = biological target: Nuclear receptor ROR-gamma (Homo sapiens) (UniProt P51449); experiment: qHTS assay to identify small molecule antagonists of the retinoid-related orphan receptor gamma (ROR-gamma) signaling pathway (AID 1159521; also: nearly all actives have a fitted effect of over 50% in size; also: potency is read from the fitted curve at half-maximal effect)
How it was run: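 Screening format: cell-based luciferase reporter in CHO cells with doxycycline-inducible RORγ. Compound pre-exposure lasts 2 h, doxycycline is 1 uM final, induction runs 16 h at 37 C, and ONE-Glo luminescence is read.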

[6] = qHTS assay to identify small molecule agonists of the AP-1 signaling pathway - cell viability counter screen (AID 1159525; calls by dose curve; also: nearly all actives have a fitted effect of over 55% in size; also: potency is read from the fitted curve at half-maximal effect)
How it was run: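 ME-180 AP-1-bla, 2500 cells/well, Opti-MEM + 0.5% dialyzed FBS; overnight 37 °C; cpd 15-pt titration, 5 h 37 °C; CellTiter-Glo 30 min RT; luminescence read; normalised to TOAB and DMSO controls.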

[7] = qHTS assay to identify small molecule agonists of the RXR signaling pathway - cell viability counter screen (AID 1159529); also: nearly all actives have a fitted effect of over 50% in size; also: potency is read from the fitted curve at half-maximal effect
How it was run: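 Viability read-out for the RXR-alpha agonist qHTS: luminescent CellTiter-Glo signal after 30 min at RT. HEK 293T bla reporter cells, 2% charcoal-stripped FBS, 16 hr compound incubation; tetraoctyl ammonium bromide as cytotoxic control.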

[8] = qHTS assay to identify small molecule agonists of the endoplasmic reticulum stress response signaling pathway (AID 1159516; active = well fitted activation curve with a large enough effect in the signal ratio in the repeat runs, not every such curve was filed as active; the % refers to the signal ratio)
How it was run: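 CellSensor ESRE-bla HeLa cells, 1,500 per well, plated overnight, then exposed to compounds for 5 hr at 37 C. Beta-lactamase reporter read with LiveBLAzer B/G FRET substrate after 2 hr at room temperature, 405 nm excitation, 460 and 530 nm emission.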

[9] = qHTS assay to identify small molecule agonists of the AP-1 signaling pathway (AID 1159526; calls by dose curve; also: potency is read from the fitted curve at half-maximal effect)
[10] = biological target: Retinoic acid receptor RXR-alpha (Homo sapiens) (UniProt P19793); experiment: qHTS assay to identify small molecule agonists of the RXR signaling pathway (AID 1159527; calls by dose curve; also: nearly all actives have a fitted effect of over 35% in size; also: potency is read from the fitted curve at half-maximal effect)
Sequence of Retinoic acid receptor RXR-alpha (Homo sapiens) (P19793 whole entry, looked up): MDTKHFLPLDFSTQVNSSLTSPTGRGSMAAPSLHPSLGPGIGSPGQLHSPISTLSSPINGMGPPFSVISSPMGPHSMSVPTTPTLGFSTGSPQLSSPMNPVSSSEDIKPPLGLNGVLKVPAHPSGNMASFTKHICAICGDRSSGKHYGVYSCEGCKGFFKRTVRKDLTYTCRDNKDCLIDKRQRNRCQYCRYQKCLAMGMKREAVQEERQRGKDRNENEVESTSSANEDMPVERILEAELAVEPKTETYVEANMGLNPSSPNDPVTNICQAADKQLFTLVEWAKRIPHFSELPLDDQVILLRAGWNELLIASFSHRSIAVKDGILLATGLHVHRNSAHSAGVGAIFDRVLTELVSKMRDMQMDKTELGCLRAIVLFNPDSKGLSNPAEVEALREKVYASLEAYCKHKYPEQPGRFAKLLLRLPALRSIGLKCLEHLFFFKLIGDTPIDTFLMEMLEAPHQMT
How it was run: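 Fluorescence ratio readout (460 vs 530 nm) from GeneBLAzer RXR-alpha HEK 293T cells after 16 hr compound treatment; cells seeded 5 hr beforehand in low-serum, charcoal-stripped medium.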

Measured: Potency

CCCCCCCCCCCC[N+](C)(C)CCOc1ccccc1
13.8 µM (active) and inactive: [2]
active: [1] 21.9 µM and 21.3 µM | [3] 15.5 µM and 19 µM | [4] 61.1 µM | [5] 27.3 µM | [6] 49 µM and 23.9 µM | [7] 8.71 µM and 12 µM

CC[N+]1(CCOC(=O)C(O)(c2ccccc2)c2ccccc2)CCCCC1
inactive: [1] | [2] | [8] | [4] | [5] | [6] | [9] | [7]

COc1cc(C[C@@H](C)N)c(OC)cc1Br
inactive: [1] | [2] | [8] | [4] | [6] | [9] | [10] | [7]

C[C@]12C=CC3=C4CCC(=O)C=C4CC[C@H]3[C@@H]1CC[C@@H]2O
inactive: [1] | [2] | [8] | [4] | [6] | [9] | [7]

CCCSP(=S)(OCC)Oc1ccc(SC)cc1 (stereo unspecified)
inactive: [1] | [2] | [8] | [4] | [5] | [6] | [9] | [7]

C[CH2][Hg][S]c1ccccc1C(=O)O
active: [1] 3.47 µM and 4.25 µM | [2] 3.47 µM and 6.01 µM | [3] 6.74 µM | [4] 1.09 µM and 1.68 µM | [5] 611 nM and 1.33 µM | [6] 4.36 µM and 3.79 µM | [7] 1.23 µM and 1.51 µM

FC(F)OC(F)(F)C(F)Cl (stereo unspecified)
inactive: [1] | [2] | [8] | [4] | [5] | [6] | [9] | [10] | [7]

Nc1cccc2ccccc12
inactive: [1] | [2] | [3] | [4] | [5] | [6] | [7]

COP(=O)(OC)OC(Br)C(Cl)(Cl)Br (stereo unspecified)
active: [4] 24.3 µM | [5] 27.3 µM
inactive: [1] | [2] | [6] | [10] | [7]

C=C(Cl)Cl
inactive: [1] | [2] | [8] | [4] | [5] | [6] | [9] | [10] | [7]

CCCN(CCOc1c(Cl)cc(Cl)cc1Cl)C(=O)n1ccnc1
inactive: [1] | [2] | [3] | [4] | [6] | [9] | [7]

CC(C)OC(=O)Cc1ccccc1
inactive: [1] | [2] | [8] | [4] | [6] | [9] | [10] | [7]

CCCCC(CC)COC(=O)c1c(Br)c(Br)c(Br)c(Br)c1C(=O)OCC(CC)CCCC (stereo unspecified)
inactive: [1] | [2] | [8] | [4] | [6] | [9] | [7]

O=C(O)c1cc(Cl)ccc1Cl
inactive: [2] | [8] | [4] | [5] | [6] | [9] | [10] | [7]

O=C(O)COc1cc(Cl)c(Cl)cc1Cl
inactive: [1] | [2] | [8] | [4] | [5] | [6] | [9] | [7]
active: [10] 24.6 µM

C[N+](C)(C)CC1CO1 (stereo unspecified)
inactive: [1] | [2] | [8] | [4] | [5] | [6] | [9] | [10] | [7]

COc1ccc(C(O)(c2cncnc2)C2CC2)cc1 (stereo unspecified)
inactive: [1] | [2] | [8] | [4] | [5] | [6] | [9] | [10] | [7]

NNCCO
inactive: [1] | [2] | [8] | [4] | [5] | [6] | [9] | [7]

C[Si](Cn1cncn1)(c1ccc(F)cc1)c1ccc(F)cc1
inactive: [2] | [8] | [4] | [6] | [9] | [10] | [7]

CC(C)[C@@H](C(=O)O[C@@H](C#N)c1cccc(Oc2ccccc2)c1)c1ccc(Cl)cc1
inactive: [1] | [2] | [3] | [4] | [6] | [7]

O=C(O)C(F)(F)C(F)(F)C(F)(F)C(F)(F)C(F)(F)F
inactive: [1] | [2] | [8] | [4] | [5] | [6] | [9] | [7]

CC(C)(C)CC(C)(C)c1ccc(O)cc1
inactive: [8]
54.5 µM (active) and inactive: [5]
active: [1] 17.4 µM | [2] 21.9 µM | [4] 27.3 µM | [6] 17.4 µM | [7] 17.4 µM and 23.9 µM

CCC[N+](CCC)(CCC)CCC
inactive: [1] | [2] | [8] | [4] | [5] | [6] | [9] | [10] | [7]

CCOC(=O)c1cn2nc(OP(=S)(OCC)OCC)cc2nc1C
inactive: [1] | [2] | [8] | [4] | [5] | [6] | [9] | [7]

O=P(OCC(Br)CBr)(OCC(Br)CBr)OCC(Br)CBr (stereo unspecified)
inactive: [2] | [3] | [4] | [6] | [9] | [7]

CCC(C)Cl (stereo unspecified)
inactive: [1] | [2] | [8] | [4] | [5] | [6] | [9] | [10] | [7]

CCC(C)(C)O
inactive: [1] | [2] | [8] | [4] | [5] | [6] | [9] | [10] | [7]

CCC1CCC(=O)O1 (stereo unspecified)
inactive: [1] | [2] | [8] | [4] | [5] | [6] | [9] | [10] | [7]

O=C(O)C(Cl)(Cl)Br
inactive: [1] | [2] | [8] | [4] | [5] | [6] | [9] | [7]

CN(C1CCCCC1)C1CCCCC1
inactive: [1] | [2] | [8] | [4] | [5] | [6] | [9] | [10] | [7]

COc1ccccc1N1CCNCC1
inactive: [1] | [2] | [8] | [4] | [5] | [6] | [9] | [7]

CCc1ccccc1N
inactive: [1] | [2] | [8] | [4] | [5] | [6] | [9] | [10] | [7]

NC(=S)c1c(Cl)cccc1Cl
inactive: [2] | [8] | [4] | [6] | [9] | [10] | [7]

CC(Cc1ccccc1)NCc1ccccc1Cl (stereo unspecified)
active: [9] 23.9 µM
inactive: [8] | [3] | [4] | [5] | [6] | [10] | [7]

CCOC(=O)C1OC1(C)c1ccccc1 (stereo unspecified)
13.9 µM (active) and inactive: [10]
inactive: [1] | [2] | [8] | [4] | [5] | [6] | [9] | [7]

CN1C[C@H](C(=O)N[C@]2(C)O[C@@]3(O)[C@@H]4CCCN4C(=O)[C@H](Cc4ccccc4)N3C2=O)C=C2c3cccc4[nH]cc(c34)C[C@H]21
54.7 µM (active) and inactive: [5]
inactive: [1] | [2] | [3] | [4] | [6] | [9]
active: [7] 22 µM
